Test results reported in the supplement of paper PMC6555819.

test system: VDR:RXRa (NR concentration 270 nM, RXRa partner concentration 90 nM); assay: PBM binding z-score (relative to random genomic background probes); higher = stronger binding; sequences stand for … in GC…GCGATTGACAGCGTAGAATGAAGG
Procedure: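 Protein-binding microarray (Agilent 4x180K custom design, double-stranded 60-nt probes: 5' GC cap, 34-nt variable region, 24-nt constant primer region; full probe sequence given). Purified or IVT nuclear receptor:RXRα heterodimers (3:1 NR:RXRα, mostly 270:90 nM) or homodimers were incubated for 1 h in PBS with 2% milk and no ligand, then detected with Alexa488 antibodies. Fluorescence from o1-orientation probes (~5 replicates averaged) was converted to z-scores against 500 random hg19 background probes. Variable regions are seed direct-repeat (DR0–DR5) sites, all their single-nucleotide variants and half-site ablations.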

| Sequence | PBM binding z-score |
| --- | --- |
| TCATAGAGGTAATACAGGTGAAAGTCGGCATCTA | 1.07 |
| CGTCAAAGTTCAACTAAGGTAACATAAAGCACGC | 4.72 |
| AGTCAAAGTTCATCTAGGTGACGTAAGATATGCT | 4.96 |
| AATACAGGGTCATCGTAGGCCAGACTACGCACAG | 5.11 |
| CAAAGTAGGTCAAAGGTCAAAGTCGAGCCAACCA | 6.63 |
| ACAGAAAGGTGATGAAGGTAACTCAGGCTATCAT | 1.2 |
| CATACAGGGTCAGCTAGGCCAGAATAGGGACGGC | 3.8 |
| GCTCGGAGGACAAGGTCAGTGCTTTGTCCGTAGA | 1.19 |
| ACTAGCAGGCCAAGGTTCACTCAAGATTAGTCCG | 2.01 |
| GGAACGAGGGCAAGTTGATATCAGAGTTTGATGG | 1.42 |
| TCTGCTAGGTCAGTTAGTCAGCTAACGAGCTGCC | -0.204 |
| GCTGCTAGGTCAGGCTGGTCAGCTAACGGGTACG | 0.677 |
| ATATGTAGGTTAAGGTTCATTCAGGTTGGTTCGC | 5.06 |
| TCTTGTAGATCAGCAGGTTACGAAAGCTGGCCAA | -0.0746 |
| TCGAGTAGGTTAGTCGGGGAATTCAGCCAACATA | -0.318 |
| ATATGTAGGTTAAGGGTCCTTCAGGTTGGTTCGC | 1.67 |
| ACTTACGGGTCAAAGAGGTTATAGCACGCGTATA | 7.09 |
| CGTCCAATGTCATAGGAGGTCAGTGAAGACAGAT | 3.45 |
| AGAATGAGGTTAGACGTAGATCAGGGAAGAAAGT | 0.639 |
| TCTAGTTGGTCAAATGTCACACACTCGAAATGCG | 1.44 |

| Sequence | PBM binding z-score |
| --- | --- |
| TAGCCTAGGTCAGATCGGGACAGTATACGCTATA | 1.23 |
| TCATATAGGTAAATGCTCGGTGAAAGTCCGATCT | 1.01 |
| GCTATTCGTTGAAAGGGCAACCGAATGATTCTCG | 0.306 |
| CCTCGGAGGACAACAGAAGGTCAGAGCTGCCAGA | 1.35 |
| ATATGTAGGTTACCTCCGGGTCATTCAGGCTATG | 4.01 |
| CCTGCTAGGTCATGGTCAGCTAATCTACAGTATG | 1.7 |
| TCTGCTAGGGCAGTTGGTCAGCTAACGAGCTGCC | -0.663 |
| TCGAGTAGGCTACCAATGGGGCATTCAGCTTTCT | -0.442 |
| TCATATAGGTAAAAGGTGAAAGACGGTGTGGTAA | 1.57 |
| CCTTACGGGTCACTCCAGGTTATGGCATCGGAGT | 4.08 |
| TCATATAGGTAAAAGGTGAAAGTTGGTGTGGTAA | 1.88 |
| GGAACAAGGGCAAAGTTGATAGCATCTGTCGACG | 0.828 |
| GCTTACCGGTCAAAGGTTATAGCATGAATAGAAT | 2.81 |
| ACAGACAGGTGAGTGATGGTAACTCAGCTGGACG | -0.122 |
| CCAAGTAGGTTATGGGGCATTCAGGCAACGGTGA | -0.0794 |
| ACAGACAGGTGAGTGAAGGTACCTCAGCTGGACG | -0.805 |
| CCTATTAGTTGACCATAAGGGCAACCCAAGCTCG | 0.972 |
| TCAGACAGGTGAAGGTAACTCGGGTACGCAGTCG | 1.45 |
| CCTCGGAGGACAGAAGGTCATAGCTGTCCGCTTT | 2.69 |
| TCGAGTAGGTTACCAATGGCGCATTCAGCTTTCT | 0.111 |
